This note sets out measurements from the supplement of paper PMC11219838.

The subject of the assay is Caenorhabditis elegans L1 (N2). In words: survival and reproduction score of C. elegans L1 (0: 0-10 living worms, 1: 11-20, 2: 21-50, 3: >50, 4: overgrown) (score 0-4); higher = more worms, less nematicidal, active = 1 or less; extreme values may be limits of the assay. The following applies: 60 µM; 6 days; temperature: 20 °C. The essentials:
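In liquid NGM with E. coli HB101, approximately 20 synchronized C. elegans N2 L1s per 96-well well were exposed to compound at 60 µM final (0.6% v/v DMSO) for 6 days at 20 °C with shaking at 200 rpm in sealed plates. Survival and reproduction were judged under a dissection microscope as an ordinal rating of living worms per well. Ratings went from 0 (0–10 worms) to 4 (overgrown, starved) and were averaged over two biological replicates.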
Consider `Fc1ccc(OCc2nc(-c3ccc(Br)cc3)no2)cc1`, for which the “survival and reproduction score” value was 3 (inactive).
The same measure for `COc1nc(-c2ccc(C)cc2)ccc1-c1noc(-c2ccc(F)cc2)n1`: 4 (inactive).
The same measure for `Cc1cccc(OCc2nc(-c3ccccc3Cl)no2)c1`: 4 (inactive); for `COc1ccc(-c2noc(C34CC5CC(CC(C5)C3)C4)n2)cc1`: 4 (inactive).
The same measure for `Cc1cccc(OC(C)c2nc(-c3cccnc3)no2)c1` (stereo not drawn): 4 (inactive).
For `Cc1cccc(-c2noc(-c3ccc(F)cc3)n2)c1`, the “survival and reproduction score” value is 2 (inactive).
As to `CC(=O)Nc1c(C)ccc(CNC(=O)CSc2nnc(-c3ccc(C(C)(C)C)cc3)o2)c1C`, the “survival and reproduction score” value was 4 (inactive).
For `Brc1ccc(OCc2nc(-c3ccncc3)no2)cc1`, the “survival and reproduction score” value is 4 (inactive).
Take `CCCCCSc1nnc(-c2ccc(Cl)cc2Cl)o1`: the “survival and reproduction score” value was 2 (inactive).
`CCOc1ccccc1-c1nnc(SCC(=O)c2ccccc2)o1`: the “survival and reproduction score” value is 4 (inactive).
`COc1cccc(-c2nc(-c3ccc(Cl)cc3)no2)c1`: the “survival and reproduction score” value was 4 (inactive).
With `Cc1ccc(-c2noc(-c3cccc(C)c3)n2)cc1`, the “survival and reproduction score” value was 0 (active).
For the compound `Cc1cc(Br)ccc1OCc1nc(-c2ccncc2)no1`, the “survival and reproduction score” value is 4 (inactive).
As for `Cc1cc(OCc2nc(-c3ccccn3)no2)c(C)cc1Br`, the “survival and reproduction score” value is 4 (inactive).
As for `COc1ccccc1OCc1nc(-c2ccc(Cl)cc2)no1`, the “survival and reproduction score” value was 4 (inactive).
As to `FC(F)(F)c1cccc(-c2noc(-c3cccnc3)n2)c1`, the “survival and reproduction score” value was 1 (active).
`COc1ccc(-c2nnc(SCC(=O)c3ccc4ccccc4c3)o2)cc1`: the “survival and reproduction score” value is 4 (inactive).
Regarding `CCOc1ccc(-c2nc(-c3ccc(C)cc3)no2)cc1`, the “survival and reproduction score” value was 0 (active).
Turning to `O=S(=O)(CCC(F)=C(F)F)c1ncc(Cl)s1` [fluensulfone], the “survival and reproduction score” value was 4 (inactive).
The figure for `COc1ccc(-c2nnc(SCC(=O)Nc3ccc(Cl)c(Br)c3)o2)cc1` is 4 (inactive); for `CC(C)(C)c1ccc(-c2nnc(SCC(=O)c3ccc(F)cc3)o2)cc1` it is 4 (inactive).
As for `O=C(Nc1ccccc1-c1nc(-c2ccncc2)no1)c1ccc(Cl)cc1`, the “survival and reproduction score” value is 4 (inactive).
As to `CCOc1nc(-c2ccc(C)cc2)ccc1-c1noc(-c2ccc(F)cc2)n1`, the “survival and reproduction score” value was 2 (inactive).
For the compound `CCOc1ccccc1-c1nnc(SCC(=O)N2CCC(C)CC2)o1`, the “survival and reproduction score” value was 4 (inactive).
On to `COc1ccc(CC(=O)Nc2ccc(-c3noc(COc4cccc(C)c4C)n3)cc2)cc1`, for which the “survival and reproduction score” value was 4 (inactive).
For the compound `Cc1cccc(-c2noc(COc3ccccc3Cl)n2)c1`, the “survival and reproduction score” value is 4 (inactive).
Take `CC1CCN(C(=O)CSc2nnc(-c3cc4ccccc4o3)o2)CC1`: the “survival and reproduction score” value was 4 (inactive).
Take `COc1ccc(-c2noc(COc3ccc(F)cc3)n2)cc1`: the “survival and reproduction score” value was 4 (inactive).
`Cc1cc(NC(=O)CSc2nnc(-c3ccc(Cl)cc3Cl)o2)no1`: the “survival and reproduction score” value is 4 (inactive).
The same measure for `Fc1ccccc1-c1nc(-c2ccc(Cl)cc2)no1`: 1 (active); for `Cc1ccccc1OCc1nc(-c2ccccc2)no1`: 4 (inactive).
With `Cc1csc(NC(=O)CSc2nnc(-c3cccc(Cl)c3)o2)n1`, the “survival and reproduction score” value was 4 (inactive).
For the compound `COc1ccc(-c2nnc(SCc3csc(N)n3)o2)cc1`, the “survival and reproduction score” value is 4 (inactive).
The same measure for `CCc1ccc(OCc2nc(-c3ccc(Cl)cc3)no2)cc1`: 4 (inactive); for `O=C(Nc1ccccc1-c1nc(-c2cccnc2)no1)c1cccc(Cl)c1`: 4 (inactive).
Consider `CCOc1ccc(-c2nc(-c3cccnc3)no2)cc1OCC`, for which the “survival and reproduction score” value is 4 (inactive).
Consider `O=C(CSc1nnc(-c2cccc(Br)c2)o1)NC1CCCCC1`, for which the “survival and reproduction score” value was 4 (inactive).
For the compound `Cc1cccc(-c2noc(COc3cc(C)ccc3C)n2)c1`, the “survival and reproduction score” value was 2 (inactive).
